Data published in the supplement of paper PMC10849652.
About 7,900 targets were measured; listed, in parts, are those with a hit and a random draw of the rest. About 0.6% of all pairs of compound and target were hits.

How the values were obtained:
Test in all cases: log2 fold change, soluble protein after heating vs DMSO (PISA); higher = thermal stabilisation; K562 cells, 10 uM, 30 min; active = over 0.2 and 3.5 SD of the protein, either way, in both replicates (recomputed)
[1] = compound: C1COCCN1CCN2C3=CC=CC=C3N=C2NC(=O)C4=CC(=CC=C4)[N+](=O)[O-] [IRAK-1-4 Inhibitor I]
Method in brief: (§1)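 K562 cells (2×10^6 cells/mL) were treated with 10 μM compound for 30 min, and aliquots were heated for 3 min over 48°C-58°C. Pooled aliquots were extracted in PBS with 0.5% NP-40 at 4°C, and the supernatant after 21,000xg for 90 min was measured by TMTpro 16plex LC-MS/MS with channel sums equalised. Reported thermal stability, relative to control samples and from duplicates, is a log2 fold change.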

[2] = compound: C=CC(=O)N1CCC[C@@H](n2nc(-c3ccc(Oc4ccccc4)cc3)c3c(N)ncnc32)C1 [ibrutinib]
Method in brief: as §1

[3] = compound: CC(C)(C)Cn1c(N)nc2ccc(-c3[nH]c(C(C)(C)C)nc3-c3ccc(F)cc3)nc21 [ralimetinib]
Method in brief: as §1

[4] = compound: CC(C)C1=C2N=C(C=C(N2N=C1)NCC3=CC=CC=C3)NCCCCCCN
Method in brief: as §1

[5] = compound: CC(C)C[C@@H](C=O)NC(=O)[C@H](CC(C)C)NC(=O)[C@H](CC(C)C)NC(=O)OCc1ccccc1
Method in brief: as §1

[6] = compound: CC(C)N(C[C@H]1O[C@@H](n2cnc3c(N)ncnc32)[C@H](O)[C@@H]1O)[C@H]1C[C@@H](CCc2nc3cc(C(C)(C)C)ccc3[nH]2)C1 [pinometostat]
Method in brief: as §1

[7] = compound: CC1=C(C(CC(=O)N1)C2=CC=C(C=C2)C(F)(F)F)C(=O)NC3=C(C=C4C(=C3)C=NN4)F
Method in brief: as §1

[8] = compound: CC1=C(C2=C(C=C1)C(=O)C3=CC=CC=C3N2CCCN)C
Method in brief: as §1

[9] = compound: CC1=C(C=C(C=C1)NC(=O)C2=CC(=CC=C2)C(C)(C)C#N)NC3=CC4=C(C=C3)N=CN(C4=O)C
Method in brief: as §1

[10] = compound: CC1=C(C=C(C=C1)NC(=O)C2=CC(=CC=C2)N(C)C)NC(=O)C3=CC=C(C=C3)O
Method in brief: as §1

[11] = compound: CC1=NC(=CC=C1)C2=C(N=C(N2)C(C)(C)C)C3=CC4=NC=CN=C4C=C3
Method in brief: as §1

[12] = compound: CCCS(=O)(=O)Nc1ccc(F)c(C(=O)c2c[nH]c3ncc(-c4ccc(Cl)cc4)cc23)c1F [vemurafenib]
Method in brief: as §1

[13] = compound: CCCc1cc(C)[nH]c(=O)c1CNC(=O)c1cc(-c2ccnc(N3CCN(C)CC3)c2)cc2c1cnn2C(C)C
Method in brief: as §1

[14] = compound: CCN(CC)Cc1ccc2cc(COC(=O)Nc3ccc(C(=O)NO)cc3)ccc2c1 [givinostat]
Method in brief: as §1

[15] = compound: CCN(CCCOc1ccc2c(Nc3cc(CC(=O)Nc4cccc(F)c4)[nH]n3)ncnc2c1)CCOP(=O)(O)O [barasertib]
Method in brief: as §1

[16] = compound: CC(=O)c1cnc2ccc(-c3cc(Cl)c(O)c(Cl)c3)nc2c1N[C@H]1CC[C@H](CN(C)C)CC1
Method in brief: as §1

[17] = compound: CC(C)(O)CC(=O)NCCn1ccc2ncnc(Nc3ccc(Oc4cccc(C(F)(F)F)c4)c(Cl)c3)c21
Method in brief: as §1

[18] = compound: CCCCN(Cc1ccc(C(=O)NO)cc1)C(=O)Nc1ccccc1 [Nexturastat A]
Method in brief: as §1

[19] = compound: CC1=CC=C(C=C1)SC2=C3C=C(SC3=CN=C2)C(=O)N
Method in brief: as §1

[20] = compound: CCCS(=O)(=O)Nc1ccc(F)c(C(=O)c2c[nH]c3ncc(Cl)cc23)c1F
Method in brief: as §1

Measured: log2 fold change

TRIM23 (UniProt P36406)
Sequence of UniProt P36406 (P36406 whole entry, looked up): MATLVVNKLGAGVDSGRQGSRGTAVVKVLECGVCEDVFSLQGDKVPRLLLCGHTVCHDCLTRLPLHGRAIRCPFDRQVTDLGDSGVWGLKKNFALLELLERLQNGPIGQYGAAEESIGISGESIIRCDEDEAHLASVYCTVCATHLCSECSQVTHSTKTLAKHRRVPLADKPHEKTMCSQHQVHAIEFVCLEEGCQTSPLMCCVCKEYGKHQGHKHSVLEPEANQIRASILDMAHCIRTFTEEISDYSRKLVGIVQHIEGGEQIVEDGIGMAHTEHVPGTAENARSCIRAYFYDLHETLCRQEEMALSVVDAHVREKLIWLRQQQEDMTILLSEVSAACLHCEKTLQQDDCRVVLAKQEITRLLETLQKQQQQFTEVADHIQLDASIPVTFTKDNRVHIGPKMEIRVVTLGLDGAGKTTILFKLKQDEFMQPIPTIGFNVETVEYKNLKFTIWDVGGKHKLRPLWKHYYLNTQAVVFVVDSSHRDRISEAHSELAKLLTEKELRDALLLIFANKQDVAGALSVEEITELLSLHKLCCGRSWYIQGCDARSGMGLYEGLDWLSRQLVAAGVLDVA
inactive: [1] 0.064 | [2] 0.072 | [3] -0.034 | [4] 0.146 | [5] -0.019 | [6] -0.024 | [7] -0.044 | [8] 0.242 | [9] -0.025 | [10] -0.008 | [11] 0.036 | [12] -0.022 | [13] 0.055 | [14] 0.027 | [15] 0.021

TOM1L2 (UniProt Q6ZVM7)
Sequence of UniProt Q6ZVM7 (Q6ZVM7 whole entry, looked up): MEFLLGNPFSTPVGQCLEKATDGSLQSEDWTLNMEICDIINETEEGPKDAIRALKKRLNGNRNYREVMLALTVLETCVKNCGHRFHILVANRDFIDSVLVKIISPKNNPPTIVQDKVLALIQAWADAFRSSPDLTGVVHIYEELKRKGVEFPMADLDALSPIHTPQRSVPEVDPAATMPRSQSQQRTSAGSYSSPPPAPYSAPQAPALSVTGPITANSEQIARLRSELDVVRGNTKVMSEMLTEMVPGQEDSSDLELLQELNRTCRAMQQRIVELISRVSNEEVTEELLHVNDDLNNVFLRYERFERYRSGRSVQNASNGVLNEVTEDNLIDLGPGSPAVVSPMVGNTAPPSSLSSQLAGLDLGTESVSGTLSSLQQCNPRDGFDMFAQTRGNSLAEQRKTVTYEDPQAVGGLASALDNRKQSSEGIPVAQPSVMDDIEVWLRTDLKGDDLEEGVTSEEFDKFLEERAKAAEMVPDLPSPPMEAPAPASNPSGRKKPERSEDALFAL
inactive: [1] -0.049 | [16] -0.031 | [17] -0.089 | [4] 0.049 | [6] 0.036 | [7] -0.012 | [9] -0.038 | [11] -0.132 | [18] -0.046 | [12] -0.008 | [14] 0.025

UTP20 (UniProt O75691)
Sequence of UniProt O75691 (O75691 whole entry, looked up): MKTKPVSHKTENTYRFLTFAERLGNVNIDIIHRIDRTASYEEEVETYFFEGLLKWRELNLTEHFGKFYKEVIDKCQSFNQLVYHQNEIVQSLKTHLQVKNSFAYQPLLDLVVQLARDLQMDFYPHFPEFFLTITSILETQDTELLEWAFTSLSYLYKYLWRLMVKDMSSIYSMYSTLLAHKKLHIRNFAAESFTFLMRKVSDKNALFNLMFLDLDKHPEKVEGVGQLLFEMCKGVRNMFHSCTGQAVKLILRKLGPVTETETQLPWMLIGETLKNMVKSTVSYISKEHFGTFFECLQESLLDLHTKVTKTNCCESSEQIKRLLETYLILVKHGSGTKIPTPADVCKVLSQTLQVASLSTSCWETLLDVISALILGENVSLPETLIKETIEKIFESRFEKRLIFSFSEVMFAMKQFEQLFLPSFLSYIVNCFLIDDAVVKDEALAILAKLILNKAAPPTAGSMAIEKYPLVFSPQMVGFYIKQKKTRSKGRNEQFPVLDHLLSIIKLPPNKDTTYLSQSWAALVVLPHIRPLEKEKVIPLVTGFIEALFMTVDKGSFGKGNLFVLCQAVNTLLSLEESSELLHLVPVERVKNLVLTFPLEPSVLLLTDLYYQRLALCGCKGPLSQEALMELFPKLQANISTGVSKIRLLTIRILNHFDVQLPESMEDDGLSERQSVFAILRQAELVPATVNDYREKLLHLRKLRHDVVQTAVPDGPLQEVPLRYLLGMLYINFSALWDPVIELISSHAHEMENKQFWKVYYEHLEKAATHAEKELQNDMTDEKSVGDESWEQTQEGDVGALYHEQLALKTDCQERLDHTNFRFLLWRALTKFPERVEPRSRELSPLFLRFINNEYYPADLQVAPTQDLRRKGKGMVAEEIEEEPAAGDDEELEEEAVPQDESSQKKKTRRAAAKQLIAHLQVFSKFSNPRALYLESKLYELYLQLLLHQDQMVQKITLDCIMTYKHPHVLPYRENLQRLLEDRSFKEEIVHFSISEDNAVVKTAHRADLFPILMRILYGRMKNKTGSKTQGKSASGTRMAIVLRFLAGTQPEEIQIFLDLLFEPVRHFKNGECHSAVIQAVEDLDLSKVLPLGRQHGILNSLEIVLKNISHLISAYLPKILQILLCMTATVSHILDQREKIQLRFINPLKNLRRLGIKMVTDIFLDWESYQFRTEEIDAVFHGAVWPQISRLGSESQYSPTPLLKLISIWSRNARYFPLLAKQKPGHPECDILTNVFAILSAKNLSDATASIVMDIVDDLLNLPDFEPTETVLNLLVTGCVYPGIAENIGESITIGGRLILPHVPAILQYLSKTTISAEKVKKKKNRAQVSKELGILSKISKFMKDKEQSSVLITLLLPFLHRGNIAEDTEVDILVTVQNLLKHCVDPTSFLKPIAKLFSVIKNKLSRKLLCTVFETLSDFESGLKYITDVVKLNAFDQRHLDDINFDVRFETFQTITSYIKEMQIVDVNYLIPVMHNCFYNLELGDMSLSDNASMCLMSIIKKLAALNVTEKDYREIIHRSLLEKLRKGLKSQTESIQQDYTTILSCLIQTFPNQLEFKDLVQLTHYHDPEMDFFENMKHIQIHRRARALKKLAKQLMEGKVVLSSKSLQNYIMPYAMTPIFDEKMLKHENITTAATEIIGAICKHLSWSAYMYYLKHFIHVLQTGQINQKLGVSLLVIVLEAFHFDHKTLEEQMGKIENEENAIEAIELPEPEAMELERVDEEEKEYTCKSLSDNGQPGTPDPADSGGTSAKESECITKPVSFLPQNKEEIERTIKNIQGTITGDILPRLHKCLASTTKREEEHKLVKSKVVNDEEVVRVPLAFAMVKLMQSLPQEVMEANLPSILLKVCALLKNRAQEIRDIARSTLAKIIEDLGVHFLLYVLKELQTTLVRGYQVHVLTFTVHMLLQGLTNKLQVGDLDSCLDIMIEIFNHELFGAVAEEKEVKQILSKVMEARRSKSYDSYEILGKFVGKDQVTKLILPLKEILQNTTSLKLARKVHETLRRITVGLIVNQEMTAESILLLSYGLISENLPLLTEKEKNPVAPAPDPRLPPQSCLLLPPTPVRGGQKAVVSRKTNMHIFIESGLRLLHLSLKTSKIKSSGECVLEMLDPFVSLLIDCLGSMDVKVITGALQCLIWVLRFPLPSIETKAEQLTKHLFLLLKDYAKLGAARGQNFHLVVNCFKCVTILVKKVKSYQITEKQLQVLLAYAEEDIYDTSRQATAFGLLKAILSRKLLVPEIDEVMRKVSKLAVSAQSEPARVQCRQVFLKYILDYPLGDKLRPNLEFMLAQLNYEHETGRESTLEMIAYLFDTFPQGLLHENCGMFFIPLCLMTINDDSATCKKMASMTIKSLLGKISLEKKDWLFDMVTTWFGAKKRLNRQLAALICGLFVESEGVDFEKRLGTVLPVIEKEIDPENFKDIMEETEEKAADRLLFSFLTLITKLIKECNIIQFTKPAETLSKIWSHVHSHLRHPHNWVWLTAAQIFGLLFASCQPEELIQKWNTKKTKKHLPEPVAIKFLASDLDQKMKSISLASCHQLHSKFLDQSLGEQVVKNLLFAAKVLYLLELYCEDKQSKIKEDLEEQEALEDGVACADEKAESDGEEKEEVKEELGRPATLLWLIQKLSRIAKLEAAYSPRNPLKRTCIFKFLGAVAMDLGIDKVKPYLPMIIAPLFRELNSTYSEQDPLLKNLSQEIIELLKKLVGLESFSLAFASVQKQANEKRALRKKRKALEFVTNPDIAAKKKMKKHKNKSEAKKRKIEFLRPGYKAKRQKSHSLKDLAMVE
active: [18] 0.755
inactive: [17] -0.172 | [4] 0.081 | [8] 0 | [19] 0.037 | [20] -0.086 | [14] 0.463

TSPAN13 (UniProt O95857)
Sequence of UniProt O95857 (O95857 whole entry, looked up): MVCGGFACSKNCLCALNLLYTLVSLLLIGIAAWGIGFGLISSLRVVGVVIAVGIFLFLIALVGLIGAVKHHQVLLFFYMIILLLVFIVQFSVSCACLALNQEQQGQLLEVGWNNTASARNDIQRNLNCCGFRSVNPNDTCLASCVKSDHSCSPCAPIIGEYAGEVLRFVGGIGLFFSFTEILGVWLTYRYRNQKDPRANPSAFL
inactive: [2] 0.175 | [3] -0.149 | [17] 0.151 | [4] -0.198 | [5] 0.018 | [7] 0.113 | [8] 0.065 | [9] 0.111 | [10] -0.078 | [19] 0.161 | [18] -0.061 | [12] 0.103 | [20] -0.08 | [13] -0.113 | [14] -0.063 | [15] -0.041

UBAP2L (UniProt F8W726)
inactive: [2] 0.017 | [4] -0.002 | [7] 0.145 | [8] 0.136 | [19] -0.093 | [20] 0.004 | [13] 0.014 | [14] -0.067 | [15] -0.058
